Assay results published in the supplement of paper PMC7411054.
Structures can show the parent of a compound that is named as a salt. Unmarked numbers belong to inactive results.

These compounds were tested on HepG2-TUBA1B-RELA (assay: phenotypically active (imaging signature differs from DMSO and reproducible) at any of 0.3-9 uM (binary (1 = active, 0 = inactive)); higher = active). Conditions: treatment time: 24 h.
How it was run: (§1)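 Live-cell features were measured per well and normalised to solvent control wells after fifteen gene-edited A549, HepG2 and WPMY1 reporter lines had been treated for 24 h at 0.3, 1, 3 or 9 µM in four wells each. A condition was deviating when ≥3 of 4 wells sat beyond the 95th percentile of control Euclidean distances. It was reproducible when the median replicate Pearson correlation exceeded the 95th percentile of non-replicates. Phenotypic activity demanded both.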

SMILES	phenotypically active
CCN1CCN(c2cc(-c3ccc(F)cc3)c3c(n2)CCCCCC3)CC1 [blonanserin]	1 (active)
COc1cc2c(NC3CCN(C(C)C)CC3)nc(C3CCCCC3)nc2cc1OCCCN1CCCC1	1 (active)
COc1cc2ncn(-c3cc(OCc4ccccc4C(F)(F)F)c(C(N)=O)s3)c2cc1OC	1 (active)
CCCCC1C(=O)N(c2ccccc2)N(c2ccc(O)cc2)C1=O (stereo unspecified) [oxyphenbutazone]	0
Cc1ccccc1N1C(=O)c2cc(S(N)(=O)=O)c(Cl)cc2NC1C (stereo unspecified) [metolazone]	0
Cc1nc(NC(=O)N2CCC[C@H]2C(N)=O)sc1-c1csc(C(C)(C)C)n1	1 (active)

What follows are compounds tested on WPMY1-ACTB-RAB5A in the same assay as above. Conditions: treatment time: 24 h.
How it was run: as §1

SMILES	phenotypically active
OCc1ccccc1O[C@@H]1O[C@H](CO)[C@@H](O)[C@H](O)[C@H]1O [Salicin]	0
O=C(c1ccc(C(=O)N2CCC(N3CCCC3)CC2)c(Nc2ccccc2)c1)N1CCC(N2CCCC2)CC1	0
O=c1[nH]cc(F)c(=O)[nH]1 [5-Fluorouracil]	0
CC[C@H](C)[C@H](NC(=O)OCc1ccccc1)C(=O)N[C@@H](CCC(=O)OC(C)(C)C)C(=O)N[C@@H](C)C(=O)N[C@H](C=O)CC(C)C	1 (active)
CN1CCN(C2=Nc3cc(Cl)ccc3Nc3ccccc32)CC1 [clozapine]	0
Cc1cc(C(C)(C)C)c(O)c(C)c1CC1=NCCN1 [oxymetazoline]	0
CC1(C)NC(=O)N(c2ccc([N+](=O)[O-])c(C(F)(F)F)c2)C1=O [nilutamide]	0
CCN1CCN(C(c2cccnc2)c2cc(Cl)c3cccnc3c2O)CC1 (stereo unspecified)	1 (active)
CCOc1cc(N2CCC(O)CC2)ccc1Nc1ncc2c(n1)N(C)c1ccccc1C(=O)N2C	1 (active)
Cc1c2oc3c(C)ccc(C(=O)NC4C(=O)NC(C(C)C)C(=O)N5CCCC5C(=O)N(C)CC(=O)N(C)C(C(C)C)C(=O)OC4C)c3nc-2c(C(=O)NC2C(=O)NC(C(C)C)C(=O)N3CCCC3C(=O)N(C)CC(=O)N(C)C(C(C)C)C(=O)OC2C)c(N)c1=O (stereo unspecified) [Actinomycin D]	1 (active)
Nc1nc2ccc(OC(F)(F)F)cc2s1 [riluzole]	0
NCCNS(=O)(=O)c1cccc2cnccc12 [H-9 dihydrochloride]	1 (active)
N#Cc1c(NC(=O)c2cccc3ccccc23)sc2c1CCCC2	1 (active)
COc1ccc2c(Oc3ccc(NC(=O)c4c(C)n(CC(C)(C)O)n(-c5ccccc5)c4=O)nc3)ccnc2c1	0
C[C@@H](c1ncncc1F)[C@](O)(Cn1cncn1)c1ccc(F)cc1F [voriconazole]	0
CN1C/C(=C/c2ccc(B(O)O)cc2)C(=O)/C(=C/c2ccc(B(O)O)cc2)C1	1 (active)
Nc1ccn([C@@H]2O[C@H](CO)[C@@H](O)C2(F)F)c(=O)n1 [gemcitabine]	1 (active)
Oc1ccc(Nc2nc(-c3ccc(Cl)cc3)cs2)cc1	1 (active)
C/C(=C/C(=O)Nc1ccccc1C(=O)O)c1ccc2ccccc2c1	0
NCCC(O)(P(=O)(O)O)P(=O)(O)O [pamidronate]	0

SMILES	phenotypically active
CCN1CCN(c2ccc(Nc3cc(N(C)C(=O)Nc4c(Cl)c(OC)cc(OC)c4Cl)ncn3)cc2)CC1	1 (active)
Cc1nc(NC(=O)N2CCC[C@H]2C(N)=O)sc1-c1ccnc(C(C)(C)C(F)(F)F)c1 [alpelisib]	0
CCN(CC)CCCC(C)Nc1ccnc2cc(Cl)ccc12 (stereo unspecified) [chloroquine]	1 (active)
C[C@H]1O[C@H](O[C@H]2[C@H](O)[C@@H](O)[C@@H](O[C@H]3[C@H](O)[C@@H](O)[C@H](O)O[C@@H]3CO)O[C@@H]2CO)[C@H](O)[C@@H](O)[C@@H]1N[C@H]1C=C(CO)[C@@H](O)[C@H](O)[C@H]1O [Acarbose]	0
C/C(=C/c1ccc(C(=O)O)cc1)c1ccc2c(c1)C(C)(C)CCC2(C)C	0
Cc1ccc(S(=O)(=O)/C=C/C#N)cc1	0
O=c1cc(-c2cccc3c2Sc2ccccc2S3)oc(N2CCOCC2)c1	1 (active)
CCCc1nc2c(C)cc(-c3nc4ccccc4n3C)cc2n1Cc1ccc(-c2ccccc2C(=O)O)cc1 [telmisartan]	0
CC(C)CCN1c2nc(Nc3cc(F)c(O)c(F)c3)ncc2N(C)C(=O)C1C (stereo unspecified)	1 (active)
COc1cc2nccc(Oc3ccc(NC(=O)NC4CC4)c(Cl)c3)c2cc1C(N)=O [lenvatinib]	1 (active)
Nc1cc(C(F)(F)F)c(-c2cc(N3CCOCC3)nc(N3CCOCC3)n2)cn1 [buparlisib]	1 (active)
Nc1ccn([C@@H]2O[C@H](CO)[C@@H](O)[C@H]2O)c(=O)n1 [Cytidine]	0
OC(CCN1CCCCC1)(c1ccccc1)C1CCCCC1 (stereo unspecified) [trihexyphenidyl]	0
COc1cc([C@@H]2c3cc4c(cc3[C@@H](O[C@@H]3O[C@@H]5CO[C@@H](C)O[C@H]5[C@H](O)[C@H]3O)[C@H]3COC(=O)[C@H]23)OCO4)cc(OC)c1O [etoposide]	1 (active)
CCN1CCN(c2cc(-c3ccc(F)cc3)c3c(n2)CCCCCC3)CC1 [blonanserin]	1 (active)
COc1cc2c(NC3CCN(C(C)C)CC3)nc(C3CCCCC3)nc2cc1OCCCN1CCCC1	1 (active)
COc1cc2ncn(-c3cc(OCc4ccccc4C(F)(F)F)c(C(N)=O)s3)c2cc1OC	1 (active)
CCCCC1C(=O)N(c2ccccc2)N(c2ccc(O)cc2)C1=O (stereo unspecified) [oxyphenbutazone]	0
Cc1ccccc1N1C(=O)c2cc(S(N)(=O)=O)c(Cl)cc2NC1C (stereo unspecified) [metolazone]	0
Cc1nc(NC(=O)N2CCC[C@H]2C(N)=O)sc1-c1csc(C(C)(C)C)n1	0
